Screen size: about 320,000 compounds; about 2,100 (0.66%) were called active. About 53% were inconclusive and are not listed. Calls follow the shape of the dose curve; as a rule, active = well fitted inhibition curve with a large enough effect in the signal ratio, with a control signal flat (not every such curve was filed as active); inconclusive = small, poorly fitted or top-dose-only effect, or effect the other way, or a change in a side signal; inactive = flat fitted curve, though single readings scatter; the % refers to the signal ratio. The list comes from a sample in which actives are over-represented; it also holds similar structures and randomly drawn compounds.

Data on 95 molecules can be found in PubChem BioAssay AID2685 (National Center for Advancing Translational Sciences (NCATS), 2010).
Potency is read from the fitted curve at half-maximal effect.

The experiment can be described thus: qHTS Assay for Lipid Storage Modulators in Drosophila S3 Cells.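 As to cell number change: cells counted by Cell Tracker Red CMTPX staining in the red channel.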 Particulars: BODIPY lipid droplet fluorescence, 18-24 h, cells fed with added oleic acid; cell number change: measured here: cell count max response; series mostly up to 46.1 µM. In outline:
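Drosophila S3 cells got compounds at several concentrations plus oleic acid (400 uM solution). Laser-scanning cytometry with 488 nm excitation read lipid droplets at 500-530 nm and cells at 575-640 nm. Percent activity was relative to 20 uM Triacsin C.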
A general note: In qHTS, concentration-response curves come from the screen itself.
`O=c1[nH]c(=O)n(CCC2=CCCCC2)c(O)c1/C=N/N1CCOCC1`: the Potency entry was “inactive” and the cell number change amounted to 8.55%.
As to `O[C@@H]1CCCC[C@H]1N1CCC(c2ccccc2)CC1`, the Potency was -4.74%.
For `Cc1ccccc1-n1c(O)c(C(c2ccncc2)c2c(O)n(-c3ccccc3C)c(=O)[nH]c2=O)c(=O)[nH]c1=O`, the Potency entry was “inactive” and the cell number change was 5.35%.
In the same order, the values of `Cc1ccc(-c2cc(-c3ccc(C)cc3)[n+](-c3ccc(C(=O)O)cc3)c(-c3ccc(C)cc3)c2)cc1` are “inactive” and 12.1%.
On the same counts, the results for `O=P(O)(O)Oc1ccccc1P(=O)(c1ccccc1)c1ccccc1` are “inactive” and 13.5%.
On to `O=C1NC(=O)C(=Cc2ccsc2)C(=O)N1`, for which the Potency result was “inactive” and the cell number change turned out to be 11.6%.
On the same counts, the results for `O=C1NC(=O)C(Cc2cccs2)C(=O)N1` are 25.9 µM (active) and -13%.
In the same order, the values of `COC(=O)C(O)(c1ccc(N(C)S(=O)(=O)c2ccccc2)cc1)C(F)(F)F` (stereo not given) are “inactive” and -19.2%.
On the same counts, the results for `Cc1ccc(NP(=O)(Oc2ccccc2F)Oc2ccccc2F)cc1` are “inactive” and -20.4%.
`CCC1CCCCN1CC(=O)c1ccc(OC(F)F)cc1` (stereo not given): the Potency result was “inactive” and the cell number change stood at 2.66%.
With `CN1C2CCC1CC(OC(=O)c1ccc(Cl)cc1)C2` (stereo not given), the Potency result was “inactive” and the cell number change is 1.41%.
In the same order, the values of `CC(c1ccccc1)(c1ccccc1)c1ccncc1` are “inactive” and 6.39%.
In the same order, the values of `ClC(Cl)(Cl)c1ccccc1` are 0.58 µM (active) and 2.26%.
As for `Cc1cccc(-n2c(-c3ccc([N+](=O)[O-])cc3)nc3ccccc3c2=O)c1`, the Potency result was “inactive” and the cell number change is -0.157%.
In the same order, the values of `O=C1NC(=O)C(CCc2ccncc2)(Cc2ccc(OCc3ccccc3)cc2)C(=O)N1` are “inactive” and 9.1%.
In the case of `CCOC(=O)c1cccc(-[n+]2c(-c3ccccc3)cc(-c3ccccc3)cc2-c2ccccc2)c1`, the Potency was 13 µM (active) and the cell number change was -29.7%.
In the same order, the values of `COc1ccc(-n2c(CN3CCOCC3)nc3ccccc3c2=O)c(OC)c1` are “inactive” and -3.52%.
On the same counts, the results for `CCN(CC)C(=O)c1ccc(NC(=O)c2ccc(-c3nn(C)c(=O)c4ccccc34)cc2)cc1` are “inactive” and 4.89%.
In the same order, the values of `Cc1ccc(-n2c(O)c(/C=N/NC(=O)c3ccncc3)c(=O)[nH]c2=O)cc1` are “inactive” and -2.6%.
For the molecule `CSc1ncc(/C=C2/C(=O)NC(=O)N(c3ccc(C)cc3)C2=O)cn1`, the Potency entry is “inactive” and the cell number change was found to be 8.62%.
In the case of `CCN(CC)C(=O)c1ccc(NC(=O)COc2ccc(-c3nn(C)c(=O)c4ccccc34)cc2)cc1`, the Potency result was “inactive” and the cell number change is -2.38%.
On the same counts, the results for `CSc1nc(N2CCN(C)CC2)c2ccccc2n1` are “inactive” and 12%.
On the same counts, the results for `COc1cccc(CNCCc2ccccc2)c1OC` are “inactive” and 7.84%.
Take `O=C(c1ccc2c(=O)n(Cc3ccc4c(c3)OCO4)c(=S)[nH]c2c1)N1CCC2(CC1)OCCO2`: the Potency entry was “inactive” and the cell number change was -17%.
For `Cc1cc(N2CCN(C)CC2)nc2ccccc12`, the Potency result was “inactive” and the cell number change worked out at 21.8%.
Regarding `O=C(c1ccc(Br)cc1)C12CN3CN(CN(C3)C1)C2`, the Potency entry was “inactive” and the cell number change is 8.31%.
On the same counts, the results for `O=c1[nH]c(=S)n(C2CC2)c(O)c1C=NCc1cccnc1` are “inactive” and 11.1%.
In the same order, the values of `COc1ccc(C(=O)C2CCCN(CCO)C2)c(C)c1` (stereo not given) are 0.82 µM (active) and -6.32%.
On the same counts, the results for `CC(=O)N(C1=NCCCS1)c1ccc(F)cc1` are 16.4 µM (active) and -2.11%.
Consider `Cc1ccc(N2C(=O)/C(=C/c3ccc(CN(CCC#N)S(C)(=O)=O)o3)C(=O)NC2=S)cc1`, for which the Potency result is “inactive” and the cell number change worked out at 9.59%.
On the same counts, the results for `O=c1c2cc(Cl)cc(Cl)c2nc(CN2CCOCC2)n1-c1ccccc1F` are “inactive” and -6.69%.
On the same counts, the results for `CN1C(=O)/C(=C/c2cccn2-c2ccc3ccccc3c2)C(=O)NC1=S` are 3.26 µM (active) and -19%.
In the same order, the values of `C[C@]12CCC3[C@@H](CC[C@H]4C[C@@H](O)CC[C@]34C)C1CCC2=O` (stereo not given in full) are “inactive” and 15.3%.
On to `O=C(CCN1C(=O)COc2ccccc21)N1CCC2(CC1)OCCO2`, for which the Potency result is “inactive” and the cell number change came out at 1.47%.
In the same order, the values of `O=c1[nH]c(=O)n(C2CCCCC2)c(O)c1C=NCCCn1ccnc1` are “inactive” and 17.5%.
In the same order, the values of `O=C1NC(=S)NC(=O)C1=Cc1cccn1-c1ccc(O)cc1` are “inactive” and -0.957%.
For the molecule `COC(=O)C1=C(c2ccccc2OCc2ccccc2)C[C@@H]2CC[C@H]1N2C(=O)NCc1ccccc1`, the Potency result was “inactive” and the cell number change came out at -13.3%.
On the same counts, the results for `COc1ccc(CC(C)NC2CCCCCC2)cc1` (stereo not given) are “inactive” and -21%.
On the same counts, the results for `COc1ccc(CC(C)NCCc2ccc(OC)c(OC)c2)cc1` (stereo not given) are “inactive” and 5.07%.
In the same order, the values of `C[n+]1c(-c2ccccc2)cc(-c2ccc(O)cc2)cc1-c1ccccc1` are “inactive” and -18%.
As to `O=C(c1ccc2c(c1)OCO2)C1CCCN(Cc2ccccn2)C1` (stereo not given), the Potency entry was “inactive” and the cell number change is 1.62%.
In the same order, the values of `C=CCn1c(C)c(C=C2C(=O)NC(=O)NC2=O)c2ccccc21` are “inactive” and 5.7%.
`Cc1cc(NCCN)nc2ccccc12`: the Potency result was “inactive” and the cell number change came out at 15.7%.
For the molecule `CCN(CC)CCN=Cc1c(O)n(CCc2ccccc2)c(=O)[nH]c1=O`, the Potency entry was “inactive” and the cell number change was determined as 12.9%.
On the same counts, the results for `O=C(Nc1ccc(Cl)cc1)N1CC2CC(C1)c1cccc(=O)n1C2` (stereo not given) are 1.84 µM (active) and -2.6%.
As for `CN(C)C(=O)Nc1cccc(OC(=O)N(C)C)c1`, the Potency was 32.6 µM (active).
In the case of `C#CC[N+]1(C)[C@@H]2CC(OC(=O)C(CO)c3ccccc3)C[C@H]1C(O)C2` (stereo not given in full), the Potency entry is “inactive” and the cell number change came to 7.57%.
In the same order, the values of `COc1ccc(N2CCN(Cc3nc4ccccc4[nH]3)CC2)cc1` are “inactive” and 15.8%.
In the same order, the values of `O=C(Cn1c(=O)n(CC2CS2)c2ccccc21)N1CCCCCC1` (stereo not given) are “inactive” and 9.44%.
On the same counts, the results for `Cc1ccc(/C=C2/C(=O)NC(=O)N(CCc3ccc(F)cc3)C2=O)o1` are “inactive” and -2.41%.
As to `CCCCn1c(O)c(C(C)=NCCc2ccccc2)c(=O)[nH]c1=O`, the Potency entry was “inactive”.
For the molecule `N#Cc1c(N2CCNCC2)nc(-c2ccco2)c2c1CCCC2`, the Potency result was “inactive” and the cell number change was 11.9%.
In the same order, the values of `O=C(Nc1ccc(F)cc1)N1CC2CC(C1)c1cccc(=O)n1C2` (stereo not given) are “inactive” and -3.93%.
Consider `O=P(O)(O)COc1ccccc1P(=O)(c1ccccc1)c1ccccc1`, for which the Potency was 16.4 µM (active).
Regarding `O=c1c2ccccc2ncn1-c1ccc([N+](=O)[O-])c(C(F)(F)F)c1`, the Potency result was “inactive” and the cell number change is 7.19%.
On the same counts, the results for `FC(F)(F)c1ccc(CNCCc2ccc3c(c2)OCO3)cc1` are “inactive” and 20.8%.
Consider `Cc1ccc(N=Cc2c(O)n(C)c(=O)n(C)c2=O)cc1`, for which the Potency entry is “inactive” and the cell number change is -14%.
On the same counts, the results for `CCCCCCn1c(=O)c(C(=O)Nc2ccncc2)c(O)c2ccccc21` are “inactive” and 15.2%.
On the same counts, the results for `Cc1ccc(NP(=O)(Oc2ccccc2F)Oc2ccccc2F)cc1C` are 32.6 µM (active) and -29.4%.
On the same counts, the results for `COC(=O)C1=C(c2ccc(-c3ccccc3)c(F)c2)C[C@@H]2CC[C@H]1N2C(=O)NCCOc1ccccc1` are “inactive” and -7.31%.
Take `CCOC(=O)C(C)(CC)NC(=O)CSP(=S)(OCC)OCC` (stereo not given): the Potency entry was “inactive”.
Turning to `[N-]=[N+]=NCc1cn2cccnc2n1`, the Potency result was “inactive” and the cell number change was -11.7%.
In the same order, the values of `CCCCCCn1c(=O)c(C(=O)Nc2ncccc2O)c(O)c2ccccc21` are 7.31 µM (active) and -21.9%.
In the same order, the values of `CSc1ccccc1C(=O)C1CCCN(Cc2cccc(C)n2)C1` (stereo not given) are “inactive” and 5.61%.
For the molecule `Fc1ccccc1CNC1CN2CCC1CC2` (stereo not given), the Potency result was “inactive” and the cell number change is 4.51%.
In the same order, the values of `CC(C(O)c1ccccc1)N(C)CCn1cnc2c1c(=O)n(C)c(=O)n2C` (stereo not given) are “inactive” and 3.11%.
Regarding `O=C(COc1ccccc1Cl)N1CCCC(N2CCN(c3ccc(F)cc3)CC2)C1` (stereo not given), the Potency result is “inactive” and the cell number change turned out to be -2.12%.
On the same counts, the results for `O=P(O)(O)Cc1ccccc1OP(=O)(c1ccccc1)c1ccccc1` are “inactive” and -17.7%.
On the same counts, the results for `Cc1cc2oc(=O)cc(-c3cc4ccccc4o3)c2cc1OC(=O)N(C)C` are 18.4 µM (active) and 20.3%.
On the same counts, the results for `O=C(c1cccc2ccccc12)C1CCCN(Cc2ccon2)C1` (stereo not given) are “inactive” and 0.85%.
As for `Nc1ccccc1C(=O)c1ccccc1`, the Potency entry is “inactive” and the cell number change is 17.1%.
In the same order, the values of `CCOC(=O)c1cccc([P+](=O)O)c1` are “inactive” and 4.86%.
Regarding `CN1CCN(Cc2nc3ccccc3c(=O)[nH]2)CC1`, the Potency was 29.1 µM (active) and the cell number change is -23.1%.
On the same counts, the results for `Cc1ccccc1-n1c(/C=C/c2ccccn2)nc2ccccc2c1=O` are “inactive” and 15.7%.
On the same counts, the results for `CC1(C)CC(n2[nH]c(=O)c3c2NC(=O)CSC3c2ccc(F)cc2)CCO1` (stereo not given) are “inactive” and 1.16%.
On the same counts, the results for `O=C(CN1C(=O)CN=C(c2ccccc2)c2ccccc21)NCc1ccco1` are “inactive” and 7.88%.
Regarding `CN(C)CCN=Cc1c(O)n(C2CCCCCC2)c(=O)[nH]c1=O`, the Potency result is “inactive” and the cell number change is 6.67%.
In the same order, the values of `O=P(Nc1cccc(F)c1)(Oc1ccccc1F)Oc1ccccc1F` are “inactive” and 10.8%.
With `Cc1cc(O)c(CN2CC=C(c3ccccc3)CC2)cc1C(C)C`, the Potency is 18.4 µM (active).
In the case of `O=C(Nc1cccc(Cl)c1)N1C[C@H]2C[C@@H](C1)c1cccc(=O)n1C2`, the Potency entry is “inactive” and the cell number change is -7.76%.
For `FC(F)(F)c1ccccc1N1CC1c1ccncc1` (stereo not given), the Potency result is “inactive” and the cell number change came to -4.55%.
In the same order, the values of `CC(=O)N1N=C2C3CCN(CC3)C2C1c1ccccc1` (stereo not given) are “inactive” and 1.69%.
In the same order, the values of `COC(=O)C1=C(c2ccccc2OCc2ccccc2)C[C@@H]2CC[C@H]1N2C(=O)NCc1ccc(N(C)C)cc1` are 23.1 µM (active) and -7.57%.
In the same order, the values of `COC(=O)C1=C(c2ccc(-c3ccccc3)c(F)c2)C[C@@H]2CC[C@H]1N2C(=O)NC1Cc2ccccc2C1` are 7.31 µM (active) and -24.5%.
For the molecule `CN1CCN(c2ccc(NC(=O)C(C)(C)C)cc2)CC1`, the Potency entry is “inactive” and the cell number change is -9.28%.
On the same counts, the results for `CN1CCN(c2ccc(N)c(N3CCN(C)CC3)c2)CC1` are “inactive” and 19%.
Regarding `O=C1CN=C(c2ccccc2)c2ccccc2N1Cc1ccc(C(F)(F)F)cc1`, the Potency result was “inactive”.
Regarding `ON1C2CCCCC2N(O)C1c1ccccc1` (stereo not given), the Potency entry was “inactive”.
The same measure, in the same setting: in the case of `Cc1ccccc1-[n+]1c(-c2ccccc2)cc(-c2ccccc2)cc1-c1ccccc1` it was 23.1 µM (active); in that of `COC(=O)C1=C(c2ccc(OC(F)(F)F)cc2)C[C@@H]2CC[C@H]1N2C(=O)NCCOc1ccccc1Cl`, “inactive”.
For the molecule `C/C=C1/CC(C)C(C)(O)C(=O)OCC2CCN3CCC(OC1=O)C23` (stereo not given), the Potency entry was “inactive” and the cell number change is 3.31%.
On the same counts, the results for `COc1ccc(CN2C(=O)NC(=O)/C(=C/c3ccc([N+](=O)[O-])s3)C2=O)cc1` are “inactive” and 7.76%.
On the same counts, the results for `C(CCc1nn[nH]n1)CCc1nn[nH]n1` are “inactive” and 0.918%.
In the same order, the values of `COC(=O)C1=CO[C@@H](C)[C@@H]2CN3CC[C@]4(C(=O)Nc5ccccc54)[C@@H]3C[C@H]12` are “inactive” and -15.3%.
For the molecule `O=c1[nH]c(=O)n(-c2ccc(Br)cc2)c(O)c1C=NC(CO)(CO)CO`, the Potency entry was “inactive” and the cell number change was found to be -6.55%.
